How the values were obtained:
Conditions in all cases: concentration: 1 μM, replicates: in singlicate; n = 1
AKT3 = system: AKT3
ALK = system: ALK
AMPK-alpha1 = system: T1, AMPK-alpha1
T1 construct: gene PRKAA1

AMPK-alpha2 = system: T2, AMPK-alpha2
T2 construct: gene PRKAA2

ANKK1 = system: ANKK1
ARK5 = system: T3, ARK5
T3 construct: gene NUAK1

ASK1 = system: T4, ASK1
T4 construct: gene MAP3K5

ASK2 = system: T5, ASK2
T5 construct: gene MAP3K6

AURKA = system: AURKA
AURKB = system: AURKB
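Note: KINOMEscan kinase panel screen.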

Row | SMILES | %Inh (AKT3) [%] | %Inh (ALK) [%] | %Inh (AMPK-alpha1) [%] | %Inh (AMPK-alpha2) [%] | %Inh (ANKK1) [%] | %Inh (ARK5) [%] | %Inh (ASK1) [%] | %Inh (ASK2) [%] | %Inh (AURKA) [%] | %Inh (AURKB) [%]
1 | c1ccc(-c2ccc3c(-c4ccnc(Nc5ccc6c(c5)OCCO6)n4)cnn3n2)cc1 [GW818941] | 18 | 0 | 19 | 25 | 4 | 15 | 7 | 0 | 0 | 0
2 | COc1ccc(Nc2nccc(N3CCC(NC(=O)c4cccc(NC(C)=O)c4)C3)n2)cc1 (stereo not shown) [GSK1379732] | 23 | 0 | 5 | 0 | 11 | 9 | 0 | 1 | 16 | 1
3 | CC(C)(C)c1ccc(-n2cnc3c(N)ncnc32)cc1 [SKF-97263] | 0 | 7 | 14 | 21 | 24 | 10 | 1 | 1 | 7 | 16
4 | FC(F)(F)c1ccc(-c2cc(-c3c[nH]nc3-c3ccccn3)ccn2)cc1 [GW599550] | 0 | 24 | 4 | 16 | 20 | 0 | 5 | 0 | 18 | 17
5 | CNc1nccc(-c2c(-c3ccc(F)cc3)ncn2C2CCN(C)CC2)n1 [SB-222903] | 0 | 0 | 0 | 16 | 0 | 4 | 0 | 0 | 6 | 0
6 | Nc1n[nH]c2nnc(-c3ccccc3)cc12 [SB-517389] | 0 | 29 | 0 | 16 | 0 | 1 | 61 | 0 | 13 | 32
7 | Nc1nc(-c2ccc3c(N)n[nH]c3c2)cc(N2CCCCC2)n1 [GSK2228768] | 0 | 14 | 0 | 0 | 3 | 0 | 0 | 9 | 0 | 14
8 | Cc1ccc(O)cc1Nc1cc(C(F)(F)F)nc2ccc(-c3ccncc3)cc12 [GW630823] | 0 | 0 | 0 | 0 | 0 | 0 | 30 | 0 | 0 | 0
9 | Cc1cccc(-c2nc(Nc3ccc4[nH]nnc4c3)c3ccccc3n2)n1 [GW867587] | 0 | 2 | 0 | 0 | 0 | 0 | 0 | 0 | 0 | 0
10 | Nc1nc(-c2ccccn2)c(-c2ccnc3ccccc23)s1 [GW548057] | 0 | 17 | 14 | 1 | 20 | 24 | 2 | 0 | 17 | 0
11 | O=C(NCCCN1CCCC1=O)c1cnc(NCc2cc(Cl)ccc2Cl)nc1NC1CCNCC1 | 0 | 21 | 18 | 17 | 0 | 0 | 0 | 0 | 0 | 0
12 | Clc1cc(Nc2ncnc3cc[nH]c23)ccc1OCc1ccccn1 | 5 | 0 | 20 | 0 | 20 | 0 | 5 | 0 | 35 | 13
13 | COc1cc2c(Nc3cccc(NC(=O)c4ccccc4)c3)ncnc2cc1OCCCN1CCOCC1 [GSK223810] | 0 | 21 | 18 | 12 | 16 | 0 | 0 | 3 | 25 | 23
14 | CCC(CC)(CC)n1cnc2c(N)ncnc21 [SKF-97620] | 2 | 0 | 8 | 54 | 17 | 0 | 2 | 26 | 28 | 24
15 | FC(F)(F)c1ccc(-c2nn3ncccc3c2-c2ccnc(Nc3cccc(C(F)(F)F)c3)n2)cc1 [GW828205] | 15 | 0 | 12 | 0 | 0 | 6 | 0 | 0 | 0 | 14
16 | CNc1nccc(-c2c(-c3ccc(F)cc3)ncn2CCCN2CCOCC2)n1 [SB-222516] | 14 | 12 | 0 | 9 | 39 | 0 | 9 | 12 | 0 | 11
17 | Cc1ccc(NC(=O)c2cccc(C#N)c2)cc1-c1ccc(C(=O)Nc2ccncc2)cc1 [GSK1398463] | 0 | 31 | 0 | 15 | 0 | 33 | 3 | 8 | 7 | 12

Row | SMILES | %Inh (AKT3) [%] | %Inh (ALK) [%] | %Inh (AMPK-alpha1) [%] | %Inh (AMPK-alpha2) [%] | %Inh (ANKK1) [%] | %Inh (ARK5) [%] | %Inh (ASK1) [%] | %Inh (ASK2) [%] | %Inh (AURKA) [%] | %Inh (AURKB) [%]
18 | Cl.Fc1ccccc1COc1ccc(Nc2ncnc3ccc(-c4nnc(C(F)(F)F)o4)cc23)cc1Cl [GW424170] | 0 | 0 | 0 | 0 | 0 | 0 | 0 | 0 | 13 | 0
19 | O=C(CCO)NCCn1ccc2ncnc(Nc3ccc(Oc4cccc(C(F)(F)F)c4)c(Cl)c3)c21 | 0 | 0 | 0 | 0 | 0 | 0 | 0 | 0 | 0 | 0
20 | CCn1c(-c2ccncc2)nc2cnccc21 [SB-735216] | 0 | 6 | 0 | 5 | 21 | 8 | 0 | 20 | 7 | 29
21 | N#Cc1ccc(Oc2ccc(Nc3ncnc4cc[nH]c34)cc2Cl)cc1 | 0 | 0 | 17 | 15 | 28 | 10 | 18 | 0 | 11 | 16
22 | Cl.O=S(=O)(c1cccc(F)c1)c1ccc(Nc2ncnc3cc(Br)sc23)cc1Cl [GSK306886] | 0 | 14 | 0 | 0 | 3 | 10 | 8 | 0 | 30 | 0
23 | Cl.c1ccc(Cn2ccc3cc(Nc4ncnc5ccccc45)ccc32)cc1 [GW275568] | 0 | 0 | 11 | 0 | 43 | 29 | 1 | 0 | 17 | 30
24 | Clc1cccc(-c2nc(Nc3ccncc3)c3ccccc3n2)c1 [GW873004] | 1 | 33 | 30 | 9 | 0 | 0 | 13 | 0 | 0 | 17
25 | Cn1cc(-c2ccc3c(c2)CCN3C(=O)Cc2cccc(C(F)(F)F)c2)c2c(N)ncnc21 [GSK2606414] | 53 | 1 | 0 | 13 | 16 | 13 | 0 | 10 | 30 | 32
26 | Cl.Cl.c1ccc(-c2cc3ccncc3cc2OC2CCNCC2)cc1 [GSK1122999] | 0 | 23 | 16 | 22 | 0 | 13 | 0 | 4 | 17 | 10
27 | Fc1ccc(Nc2nccc(-c3c(-c4ccc(Cl)cc4)nn4ncccc34)n2)cc1F [GW829058] | 15 | 43 | 17 | 0 | 10 | 0 | 2 | 26 | 32 | 27
28 | O=C(c1ccc(-c2cc(-c3c[nH]nc3-c3ccccn3)ccn2)cc1)N1CCCC1 [GW792479] | 0 | 16 | 0 | 12 | 0 | 0 | 4 | 0 | 0 | 11
29 | COc1cc2ncnc(Nc3ccc(OCc4ccccc4Br)c(Cl)c3)c2cc1OC.Cl [GI261590] | 0 | 39 | 11 | 0 | 0 | 3 | 10 | 0 | 1 | 35
30 | COc1ccc(NC(=O)Nc2ccc(C)c(-c3ccc(C(=O)Nc4ccncc4)cc3)c2)cc1 [GSK1398475] | 0 | 18 | 0 | 0 | 10 | 0 | 4 | 0 | 4 | 0
31 | COC(=O)c1c(-c2ccccc2)c2cc(Cl)ccc2c(=O)n1Cc1ccc(S(C)(=O)=O)cc1 | 0 | 8 | 7 | 0 | 0 | 19 | 6 | 6 | 4 | 12
32 | C[C@@H]1CCN(C(=O)CO)C[C@@H]1N(C)c1ncnc2[nH]ccc12 | 7 | 15 | 5 | 0 | 0 | 0 | 0 | 0 | 0 | 0
33 | COC(=O)c1cccc(NC(=O)NCCNc2ccnc(Nc3ccc(F)cc3)n2)c1 [GSK1379883] | 0 | 32 | 0 | 18 | 1 | 0 | 0 | 0 | 21 | 0
34 | Cc1ccc(C)c(NC(=O)NCCNc2ccnc(Nc3ccc(F)cc3)n2)c1 [GSK1379878] | 0 | 2 | 10 | 0 | 5 | 0 | 0 | 0 | 7 | 0

Source: PMC5540273 (PLoS ONE, 2017)
